PubChem BioAssay AID1318 (The Scripps Research Institute Molecular Screening Center, 2008)
Hit rate of the full screen: of about 1,200 compounds, about 160 (13%) were called active. These entries were drawn from the full list. A number with no mark means an inactive call.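 Rule for the calls: active = activation above the solvent-only control well mean plus 3 SD, set per screening run (cut at about 120% in these data); inactive = the rest.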

test: enhancement of STAT1-driven transcription – cell-based, NIH 3T3, luciferase luminescence, IFN-gamma, counter-screen for STAT3 activator project (AID 1318); settings: NIH 3T3 STAT1-luciferase reporter, at 5.7 µM, active compounds read high;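 note: 100% = IFN-gamma with DMSO median signal so 100% means no change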

SMILES | activation (% of control)
O=C(NCc1ccco1)c1cccn2c(=O)c3c4c(sc3nc12)CCCC4 | 87%
COc1ccccc1-c1nnc(NC(=O)c2ccc3ncsc3c2)o1 | 137% (active)
COc1ccc(NC(=O)ON=C2c3ccccc3-c3ccccc32)cc1 | 107%
CCOC(=O)N1CCN(CC(=O)Nc2cc(C)nn2-c2nc3ccccc3s2)CC1 | 101%
Cc1ccc(C2=NN(C)c3nc4ccccc4n3C2)cc1 | 101%
Fc1ccc2nc(-c3ccccc3)nc(SCc3nnc(-c4ccccc4)o3)c2c1 | 96.5%
Cc1ccc(/C=N/NC(=O)COc2ccccc2-c2ccccc2)cc1 | 114%
Cc1ccc(NC(=O)c2cc([N+](=O)[O-])ccc2Cl)c(O)c1 | 99.1%
COc1ccc(C2c3[nH]c4ccccc4c3CCN2CCCn2cccn2)cc1C (stereo not given) | 95.6%
CCn1c(SCC(=O)N/N=C/C=C/c2ccccc2[N+](=O)[O-])nnc1-c1ccccc1 | 89.9%
COC(=O)c1[nH]c2ccccc2c1NS(=O)(=O)c1ccc(OC)cc1OC | 92.3%
C=CCn1c(-c2ccccc2OCC)n[nH]c1=S | 112%
CN1CCN(c2ccc([N+](=O)[O-])c(Sc3nc4ccccc4[nH]3)c2)CC1 | 96.2%
Cc1ccc(OCc2nnc(SC3CCc4ccccc4C3=O)n2C)cc1 (stereo not given) | 132% (active)
CN1C(=O)/C(=C\c2cc(Br)cs2)c2ccccc21 | 116%
C/C(=N\NC(=O)CNc1cccc2ccccc12)c1ccc(Br)s1 | 92.6%
O=C(O)CSCc1nc2ccccc2s1 | 120% (active)
CSc1nc(N(C)NC(=O)c2cccc(C)c2)c2ccccc2n1 | 107%
NC(=O)CSc1c[nH]c2ccccc12 | 99.4%
Cc1nc(N=C(N)N)nc2c(C)cccc12 | 104%
COc1cc(OC)cc(C(=O)N[C@H](C(=O)Nc2nc3ccccc3[nH]2)C(C)C)c1 | 109%
Cc1ccc(Nc2nc(-c3sc(NC(=O)c4ccccc4)nc3C)cs2)cc1 | 105%
Oc1cccc(C2c3[nH]c4ccccc4c3CCN2Cc2cnn(-c3ccccc3)c2)c1 (stereo not given) | 93.5%
Cn1cccc1C(=O)Nc1nccs1 | 104%
CCOC(=O)CN(C)Cc1c[nH]c2ccccc12 | 88.5%

SMILES | activation (% of control)
COc1ccc(-c2c3c(=O)n(C)c(=O)n(C)c3cn2-c2cccc(OC)c2)cc1 | 101%
c1ccc(-c2cn3c(n2)CCc2ccc4cccnc4c2-3)cc1 | 94.3%
CCOc1ccc(C2c3[nH]c4ccccc4c3CCN2Cc2cn(CC)nc2C)cc1 (stereo not given) | 112%
O=C(Nc1cc(C(F)(F)F)ccc1Cl)c1cc(C2CC2)on1 | 98.3%
O=C1CCCN1CCCNc1ncnc2c1[nH]c1ccccc12 | 82.6%
N#Cc1c(C(F)(F)F)cc(-c2ccc(Cl)cc2)nc1SCC(=O)O | 113%
CSc1nc2sc3c(c2c(=O)[nH]1)CCc1ccccc1-3 | 95.8%
Oc1cccc2ccc(/C=C/c3ccc(Br)s3)nc12 | 103%
COc1ccc(Cl)cc1NC(=O)c1oc(C)nc1C | 98.8%
CC(C)CNC(=O)COC(=O)/C=C/c1ccccc1[N+](=O)[O-] | 89.1%
CCCS(=O)(=O)Nc1c(C(=O)O)[nH]c2ccccc12 | 94.9%
COc1cc(NS(=O)(=O)c2ccc(N/C=C(\C=O)c3nc4cc(Cl)ccc4o3)cc2)nc(OC)n1 | 93.1%
COc1ccccc1C1C2=C(COC2=O)Nc2cc3c(cc21)OCO3 (stereo not given) | 116%
C=CCCC(=O)Nc1nc(C)c(-c2csc(Nc3ccc(Cl)cc3)n2)s1 | 104%
O=[N+]([O-])c1ccc(N2CCN(S(=O)(=O)c3ccc4ccccc4c3)CC2)cc1NCc1ccco1 | 110%
Cc1cccc(N(CC(=O)N=Nc2c(O)[nH]c3ccccc23)S(C)(=O)=O)c1C | 107%
Cc1cccc(C(=O)N2CCc3c([nH]c4ccccc34)C2CC(C)C)n1 (stereo not given) | 118%
O=c1[nH]c(CSc2ncc(-c3ccc(F)cc3)n2Cc2ccco2)nc2ccccc12 | 100%
Cc1cccc(C(=O)Nc2nnc(Cc3c[nH]c4ccccc34)s2)c1 | 92.4%
Cc1ccc(-c2cc(C(=O)Nc3nn[nH]n3)c3ccccc3n2)c(C)c1 | 97.5%
O=C(C1CCN(S(=O)(=O)Cc2ccccc2)CC1)N1CCCc2ccccc21 | 105%
CCNCc1cc2cc(C)ccc2[nH]c1=O | 98.7%
Cc1ccc(S(=O)(=O)Nc2nc3ccccc3nc2N2CCc3ccccc3C2)cc1 | 105%
C/C(=N\c1nc2ccccc2n1C)c1cc(Cl)ccc1O | 92.8%
CC(=O)Nc1ccc(NC(=O)COc2ccccc2C(=O)Nc2cccc(Cl)c2Cl)cc1 | 100%

SMILES | activation (% of control)
COC(=O)c1[nH]c2ccccc2c1NC(=O)CN1CCCc2ccccc21 | 106%
Cc1nc2ccccc2cc1O | 87.9%
Cn1nc(-c2ccc(Cl)cc2)c2cc(C(=O)NCc3ccco3)sc21 | 94.9%
CCCCC(=O)Nc1nc(C)c(-c2csc(Nc3ccc(Cl)cc3)n2)s1 | 102%
COc1ccccc1N1CCN(C(=O)c2cc3c(-c4ccc(Cl)cc4)nn(C)c3s2)CC1 | 93.1%
COCCCNc1nc2c(-c3cccc(C(F)(F)F)c3)nnn2c2ccccc12 | 98.4%
O=C(O)CS/C(=C\c1ccc(F)cc1)c1nc2ccccc2s1 | 112%
COC(=O)c1[nH]c2cccc(C)c2c1NC(=O)CN1CCCc2ccccc21 | 93.5%
CCSc1nnc(-c2cc3c(s2)-c2ccccc2CC3)o1 | 132% (active)
COc1ccccc1-c1nnc(SCC(=O)N2CC(C)CC(C)C2)o1 (stereo not given) | 97%
Cc1ccc(N=Nc2c(C)[nH]n(-c3ccccc3)c2=O)cc1 | 106%
COc1cccc(/C=C(/CC(=O)Nc2ccc(N3CCOCC3)cc2)c2nc3ccccc3s2)c1 | 99.9%
CSCCC(NC(=O)c1ccco1)C(=O)OCC(=O)Nc1ncc(Cl)c(C)c1Cl (stereo not given) | 105%
COc1ccc([N+](=O)[O-])cc1C1NN=C(c2cccc3ccccc23)S1 (stereo not given) | 120%
COc1ccc(/C=N/Nc2ncnc3sc4c(c23)CCCC4)cc1O | 139% (active)
CCOC(=O)c1c(-c2cccc(C)c2)csc1NC(=O)c1c(-c2ccccc2)noc1C | 117%
COc1nc(N=C(N)N)nc2c(C)cccc12 | 102%
N#Cc1ccccc1NC(=O)COc1c(Br)cc(Br)c2cccnc12 | 85.6%
Oc1c(C=Nc2cccc3nsnc23)ccc2ccccc12 | 95.4%
O=C(Cc1c[nH]c2ccccc12)OCCOC(=O)Cc1c[nH]c2ccccc12 | 94.1%
COc1ccc(C)cc1NC(=O)c1[nH]c(C)c(C(C)=O)c1C | 100%
CCOC(=O)C1CCN(c2ncnc3c2oc2ccc(Br)cc23)CC1 | 92.6%
OC(COc1ccc2ccccc2c1)CN1CCOCC1 (stereo not given) | 118%
Cc1csc2ncc(C(=O)N(Cc3ccccc3)c3ccccn3)c(=O)n12 | 103%
COc1cccc(NC(=S)C(C#N)=C2N(C)c3ccccc3N2C)c1 | 103%
